PubChem BioAssay AID1220 (Sanford-Burnham Center for Chemical Genomics, 2008)
Among all 190,000 compounds or so, about 1,300 (0.68%) were called active. For the sample, actives were picked, then their nearest neighbours and some compounds at random. Unmarked numbers belong to inactive results. Cut-off read from the data, not from the text of the source: active = inhibition above about 50%; inactive = the rest.

These molecules were tested against Mannose-6-phosphate isomerase (Homo sapiens) (UniProt P34949) (assay: MPI inhibition at elevated mannose 6-phosphate – biochemical, fluorescence intensity, high mannose 6-phosphate, primary screen (AID 1220)). Details: recombinant PMI enzyme, coupled fluorescence intensity; at 20 µM; stronger effect = higher value.
Sequence of Mannose-6-phosphate isomerase (Homo sapiens) (P34949 whole entry, looked up): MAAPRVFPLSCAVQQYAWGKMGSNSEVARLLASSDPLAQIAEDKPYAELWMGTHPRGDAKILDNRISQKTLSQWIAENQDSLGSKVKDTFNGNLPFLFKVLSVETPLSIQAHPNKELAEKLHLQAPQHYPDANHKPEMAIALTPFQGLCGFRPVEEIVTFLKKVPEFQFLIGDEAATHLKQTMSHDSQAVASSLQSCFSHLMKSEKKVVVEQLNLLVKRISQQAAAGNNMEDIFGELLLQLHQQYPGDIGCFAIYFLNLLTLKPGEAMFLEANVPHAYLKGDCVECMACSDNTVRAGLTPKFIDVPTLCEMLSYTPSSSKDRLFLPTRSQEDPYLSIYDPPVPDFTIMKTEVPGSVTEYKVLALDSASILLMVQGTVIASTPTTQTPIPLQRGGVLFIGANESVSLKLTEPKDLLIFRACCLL

Row | SMILES | inhibition
1 | Cc1n[nH]c(C)c1Sc1ccccc1N=Cc1cc(Cl)cc([N+](=O)[O-])c1O | 0.8%
2 | Cc1nn(-c2ccccc2)c2c1C1(C(=O)N3c4c(cccc41)C(C)CC3(C)C)C(C#N)=C(N)O2 (stereo not drawn) | 21%
3 | CCOC(=O)c1cc2c(C)n(-c3ccc(N(C)C)cc3)c(C)c2cc(C(=O)OCC)c1=O | 37.3%
4 | O=[N+]([O-])c1cc(-c2ncccn2)cs1 | -6.6%
5 | O/C(=C\c1ccc2ccccc2n1)c1ccc(O)cc1O | -10.3%
6 | COc1ccc(CCNC(=O)c2ccc(SC)cc2OC)cc1 | -1.4%
7 | c1ccc2sc(N3CCOCC3)nc2c1 | -4.3%
8 | COc1ccc(CCn2c(N)c(C(=O)NCc3ccco3)c3nc4ccccc4nc32)cc1OC | 51.6% (active)
9 | CCOC(=O)C1CCN(C(C)=C2C(=O)c3ccccc3C2=O)CC1 | -9.2%
10 | CCOC(=O)c1nn(-c2ccc(F)cc2)c(=O)c2c(N)scc12 | 62.3% (active)
11 | Cc1cc(S(=O)(=O)Nc2ccc(F)cc2)c(C)s1 | 5%
12 | O=C(c1cnn(-c2ccccc2)c1)c1ccccc1O | 10.1%
13 | Oc1[nH]c2ccccc2c1/C=N/c1nccs1 | -1%
14 | O=S1(=O)Nc2c(ccc3cccnc23)-c2ccccc21 | 69.5% (active)
15 | Cc1cc2c(nn1)CCC/C2=N\O | 4%
16 | O=C(c1ccc2c3c(cccc13)CC2)C1CCCN(Cc2ccncc2)C1 (stereo not drawn) | -2.1%
17 | Cc1ccc2c(c1)nnn2C1CCN(S(=O)(=O)c2ccc(C(=O)N3CC(C)CC(C)C3)cc2)CC1 (stereo not drawn) | 10.4%
18 | CCOc1cccc(C=Nc2cc(C)cc(C)c2O)c1O | 7%
19 | CCOC(=O)C(NC(=O)Nc1cccc(C)n1)(OCC(F)(F)F)C(F)(F)F (stereo not drawn) | 59.1% (active)
20 | CCOc1ccc2noc3c2c1C(=O)c1ccccc1-3 | 19%
21 | Cc1nc2ccc(NC(=S)N3CCCC3)cc2nc1C | 52.8% (active)
22 | Clc1cccc(OCCn2cncn2)c1Cl | -4.8%
23 | CN=C(Nc1cccc(OC)c1)SC1CC(=O)N(c2ccc(C(=O)O)cc2)C1=O (stereo not drawn) | 8.7%
24 | CCOC(=O)c1c(C)n(C)c2ccc(O)c(CN3CCN(C)CC3)c12 | 54.1% (active)
25 | O=S(=O)(NCc1ccncc1)c1ccccc1 | -9.4%
26 | O=C(Cn1cnc2sc(-c3ccccc3)cc2c1=O)NCc1ccccc1 | -8.4%
27 | CC(C)(C)n1nnnc1SCC(=O)Nc1nn(-c2ccccc2)nc1C(N)=O | 0.7%
28 | COc1ccc(S(=O)(=O)Nc2cc3c(C(C)=O)c(C)oc3c3ccccc23)cc1 | -0.8%
